Screening results deposited in PubChem by National Center for Advancing Translational Sciences (NCATS).
A selection: hits, their analogues and other compounds. The true share with any hit is near 21%.
IL-1B inflam inh: inhibitors of inflammasome signaling (IL-1 beta secretion); 360,000 compounds, 4.7% hits; THP-1 LPS/ATP IL-1B secretion, AlphaLISA, 16 h; active compounds read low; activity change, % at 57.5 µM; in the data active means activity change below about -50%; inconclusive means mostly about -30% to -49%
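Secreted IL-1B measured by AlphaLISA bead assay after 16 h compound exposure of THP-1 cells; compounds (final up to 57.5 uM) added 1 h before LPS (250 ng/mL) and ATP (1.25 mM) stimulation; lower signal means less secretion.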
ELG1 repair inh: blocks ELG1-dependent DNA repair in HEK293T cells | 330,000 compounds, 2.3% hits | Potency, µM (highest dose often 46.1 µM), inactives show at the top dose activity change, negative = inhibition, hits mostly inhibitors | AID 504467 | HEK293T ELG1-luciferase reporter, luminescence, 16 h; DNA damage induced by 5-fluorouridine; further: potency means the concentration at half of the fitted maximal effect; nearly all actives have a fitted effect of over 55% in size
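Quantitative HTS, concentration-response format. 2,000 cells/well co-treated with 5-fluorouridine and compound, 16 hr in 5% CO2 at 37 °C; ONE-Glo luminescence read after 30 min.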
RORg inh: ROR gamma (mouse) transcription inhibition. AID 2551. Drosophila S2 Gal4-RORgamma UAS-luciferase reporter, 20 h. P51450. Potency, µM (titrated, usually from 53.6 µM), for the others: at the top dose activity change, negative = inhibition, most hits filed as inhibitors. 310,000 compounds, 5.4% hits; further: potency means the concentration at half of the fitted maximal effect; nearly all actives have a fitted effect of over 60% in size
Target sequence (P51450 whole entry, looked up, the tested form may be a part): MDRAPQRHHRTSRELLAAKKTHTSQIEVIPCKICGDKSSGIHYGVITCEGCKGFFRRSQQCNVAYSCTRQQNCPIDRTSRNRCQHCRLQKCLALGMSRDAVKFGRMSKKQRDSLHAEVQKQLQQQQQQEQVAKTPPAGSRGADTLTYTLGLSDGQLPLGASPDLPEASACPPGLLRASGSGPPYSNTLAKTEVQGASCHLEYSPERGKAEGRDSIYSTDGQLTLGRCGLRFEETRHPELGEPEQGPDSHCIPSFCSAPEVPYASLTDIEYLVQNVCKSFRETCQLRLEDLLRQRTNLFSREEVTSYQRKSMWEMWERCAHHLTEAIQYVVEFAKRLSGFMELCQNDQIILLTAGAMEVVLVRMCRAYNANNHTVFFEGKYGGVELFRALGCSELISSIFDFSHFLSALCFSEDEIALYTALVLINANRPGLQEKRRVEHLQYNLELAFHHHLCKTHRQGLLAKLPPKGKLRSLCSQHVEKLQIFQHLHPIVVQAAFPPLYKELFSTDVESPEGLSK
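A Gal4/UAS one-hybrid system in insect cells: metallothionein-promoter Gal4–ROR gamma fusion plus Photinus luciferase reporter. Copper sulfate 700 uM final, 20 hr ambient incubation, luminescent detection after 10 min with reagent.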
VP16 counter: inhibits Gal4-VP16 luciferase reporter, ROR gamma counter-screen; Potency, µM (top dose mostly 53.6 µM), for the others: top-dose activity, negative = inhibition, most hits filed as inhibitors; Drosophila S2 Gal4-VP16 UAS-luciferase, luminescence, 20 h; AID 2546; 310,000 compounds, 3.5% hits;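 further: Gal4-VP16 expression switched on by copper sulfate through the metallothionein promoter; potency means the concentration at half of the fitted maximal effect; nearly all actives have a fitted effect of over 50% in size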
TDP1 cell CPT: growth inhibition of DT40 Tdp1-/-;hTDP1 cells with camptothecin (screen for TDP1 inhibitors) | Potency, µM (top dose mostly 46.2 µM), without a hit: at the highest dose activity change, negative = growth inhibition, most hits filed as inhibitors | chicken DT40 Tdp1-/-;hTDP1 cells + 20 nM CPT, ATP luminescence, 48 h | 420,000 compounds, 12% hits; further: potency means the concentration at half of the fitted maximal effect; nearly all actives have a fitted effect of over 55% in size
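Chicken DT40 Tdp1-/- cells stably complemented with human TDP1 were seeded at 400 cells/well in medium containing 20 nM camptothecin, exposed to pin-transferred compounds, and grown at 37 °C for at least 48 hr. Viability was read as ATP luminescence.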
TDP1 cell noCPT: qHTS for Inhibitors of human tyrosyl-DNA phosphodiesterase 1 (TDP1): qHTS in cells in absence of CPT; DT40 Tdp1-/- hTDP1 cells, no CPT, ATP luminescence, 48 h; Potency, µM (doses to about 46.2 µM), for the others: at the highest dose activity change, negative = growth inhibition, usual class: inhibitors; 420,000 compounds, 15% hits; AID 686978, 2013; further: potency means the concentration at half of the fitted maximal effect; nearly all actives have a fitted effect of over 55% in size
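A cellular qHTS used chicken DT40 cells lacking endogenous Tdp1 but carrying stably transfected human TDP1. Compounds were applied without camptothecin, and cell growth kinetics were judged by ATP-dependent luminescence after ≥48 hr.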
* marks the source's active call; other numbers are inactive results; ? = inconclusive; . = no result given. Unless noted, the call rests on the fitted dose curve; in most records, active means well fitted curve in the direction sought with a large enough effect; inconclusive means small, poorly fitted or top-dose-only effect, or another doubt; inactive means no such curve, though single readings can be large; an effect the other way counts as inactive or inconclusive. On the % scale 0 is the no-effect control and ±100 the full control effect.

SMILES | IL-1B inflam inh | ELG1 repair inh | RORg inh | VP16 counter | TDP1 cell CPT | TDP1 cell noCPT
COc1cc(NC(=O)c2c3c(nc4ccccc24)C(=O)N(C2CCCCC2)C3)cc(OC)c1 | . | . | . | . | -21% | -15%
COC(=O)C1C2CC3c4[nH]c5cc(OC)ccc5c4CCN3CC2CC(OC)C1OC (stereo unspecified) | . | . | -7% | 1% | . | .
COc1cccc(NC(=O)CN(C)C(=O)c2ccc(N3CCCCC3)c([N+](=O)[O-])c2)c1 | 22 | -4% | . | . | ? | ?
O=C(N/N=C/c1ccc[nH]1)c1cccc([N+](=O)[O-])c1 | -8 | 2% | 7.9µM* | 10µM* | 12% | 3%
CCN(CC)CCn1c2c(c(SCC(=O)Nc3nc4ccccc4s3)nc1=O)CCC2 | -99* | -7% | . | . | -2% | ?
O=C(CCCOc1ccc(Cl)cc1Cl)N/N=C/c1ccccc1O | 0 | ? | 8.9µM* | -83% | 5.2µM* | 5.2µM*
O=C(Nc1ccccc1F)c1oc2ccccc2c1NC(=O)C12CC3CC(CC(C3)C1)C2 | . | . | . | . | -6% | 4%
CN(c1ccccc1)S(=O)(=O)c1ccc(NC(=O)c2cccs2)cc1 | -60* | -3% | 17% | -6% | ? | ?
COC(=O)C1CCCCN1C(=O)c1cc(COc2cccc3cccnc23)on1 (stereo unspecified) | -16 | -4% | 40% | 4% | -21% | -27%
CC1Cc2ccccc2N1C(=O)COC(=O)c1ccc(Cl)nc1 (stereo unspecified) | 25 | 4% | -8% | -10% | 13% | -4%
CN1C(=O)CSc2ccc(NC(=O)Nc3ccccn3)cc21 | -60* | ? | 23% | ? | 29µM* | ?
COc1ccc([N+](=O)[O-])cc1NC(=O)CSCc1ccc(Br)cc1 | -27 | ? | 17% | ? | ? | ?
Fc1cccc(CN2CCN3CCCC3C2C2CCCCC2)c1 (stereo unspecified) | ? | 1% | -8% | 0% | ? | ?
Clc1cccc(CN2CCc3c([nH]c4ccccc34)C2)c1Cl | -62* | ? | 1% | -13% | ? | 23µM*
CC(O)(c1cccc(F)c1)c1nc(-c2ccc(Cl)cc2)cs1 (stereo unspecified) | 31 | . | . | . | ? | ?
CC(C)(C)n1[nH]c2c3c(ccc2c1=O)C(=O)c1ccccc1C3=O | 0 | -1% | ? | -19% | 8.2µM* | 7.3µM*
COc1ccc(C2=NS(=O)(=O)N(C)C(C(=O)N3CCN(C)CC3)=C2)cc1 | 6 | 10% | 13% | 1% | -21% | 9%
O=C(CSCc1c(F)cccc1Cl)NCCc1ccccc1 | -4 | 9% | 7% | 28% | -4% | -12%
COc1cnc(-c2ccccn2)nc1Sc1ccc(F)cc1 | 1 | 21µM* | -29% | 3.5µM* | 0.58µM* | 0.52µM*
COc1ccccc1Nc1nnc(SCC(=O)NC2CC2)s1 | -20 | ? | . | . | 11% | -16%
Cc1ccc(S(=O)(=O)/N=C2/NC(=O)/C(=C\c3cc(Br)cc(Br)c3O)S2)cc1 | 9 | 0% | 11µM* | -17% | -9% | -4%
Cn1c(SCC(=O)NCC2CCCO2)ncc(C(=O)Nc2ccc(Cl)cc2)c1=O (stereo unspecified) | -15 | ? | . | . | 7.3µM* | 9.2µM*
CCCSc1nnc2c(n1)OC(CC)N(C(C)=O)c1ccccc1-2 (stereo unspecified) | . | . | . | . | -18% | -21%
CN(CC(=O)Nc1ccccc1C(F)(F)F)C(=O)COc1ccccc1Cc1ccccc1 | -14 | -3% | . | . | ? | 16µM*
Cn1c(SCC(=O)N/N=C/C=C\c2ccco2)nc2ccccc21 | ? | 0% | 0.4µM* | ? | ? | ?
SMILES | IL-1B inflam inh | ELG1 repair inh | RORg inh | VP16 counter | TDP1 cell CPT | TDP1 cell noCPT
CCc1ccc2nc(SCC(=O)N3CC(=O)Nc4ccccc43)c(C#N)cc2c1 | 56 | ? | 9% | 1% | ? | 16µM*
COC(=O)Cc1cc(C)cc2c(=O)cc(-c3ccoc3)oc12 | -4 | . | . | . | -23% | -28%
COc1ccccc1OCCNC(=O)c1ccc(S(=O)(=O)N(C)C)cc1 | -9 | 5% | ? | 1% | -21% | -5%
CC1CC2CCCC(O)=C2C(=O)O1 (stereo unspecified) | -8 | . | . | . | -1% | -2%
c1ccc(CNc2ncnc3ccc(-c4ccc5c(c4)OCO5)cc23)cc1 | . | . | ? | -16% | ? | ?
O=C(CSc1nc2ccccc2c(=O)n1-c1ccc(F)cc1)Nc1ccc(Cl)c(S(=O)(=O)N2CCOCC2)c1 | -1 | -27% | ? | -13% | ? | 16µM*
NCCNS(=O)(=O)c1cccc2c(Cl)cccc12 | . | . | -4% | 7% | 27µM* | 27µM*
CC(=O)N1CCc2cc(NC(=O)C3(C)CCN3Cc3ccccc3OC(F)F)ccc21 (stereo unspecified) | -9 | . | . | . | 26µM* | 18µM*
CC(C)C(C(=O)NC1CCCC1)N(CC1CCCO1)C(=O)CNS(=O)(=O)c1ccc(F)cc1 (stereo unspecified) | 1 | 8% | -1% | 2% | 9% | -24%
